From PubChem BioAssay (NCATS) come the findings set out here.

Assay [1] concerns the target Rap guanine nucleotide exchange factor 3 (Homo sapiens) (UniProt O95398). Briefly: Confirmatory qHTS for antagonist of cAMP-regulated guanine nucleotide exchange factor 3 (EPAC1) (AID 1645880). Further: nearly all actives have a fitted effect of over 55% in size. Further: potency means the concentration at half of the fitted maximal effect. Summed up: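 Released BODIPY-GDP fluoresces less than Rap1-bound BODIPY-GDP; the signal is followed at 480/540 nm at 5-min intervals over 30 min, after 5 min at room temperature. Reactions contain 100 nM EPAC1, 250 nM RAP1B-BODIPY-GDP and 50 uM GDP; results are normalized to ATA and DMSO.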
In general terms: In qHTS, concentration-response curves come from the screen itself.

Assay [2] has the same target. Briefly: Confirmatory qHTS for agonist of cAMP-regulated guanine nucleotide exchange factor 3 (EPAC1) (AID 1645881). Further: nearly all actives have a fitted effect of over 75% in size. Further: potency means the concentration at half of the fitted maximal effect.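 On activation: EPAC1 catalysed release of BODIPY-GDP from Rap1B seen as fluorescence loss; 100% = effect of cAMP agonist control.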
The target of assay [3] is Rap guanine nucleotide exchange factor 4 (Homo sapiens) (UniProt Q8WZA2). In words: Confirmatory qHTS for agonist of cAMP-regulated guanine nucleotide exchange factor 4 (EPAC2) (AID 1645884).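 Further: nucleotide exchange releases bodipy-GDP from Rap1 and this lowers its fluorescence; nearly all actives have a fitted effect of over 65% in size.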 Further: potency means the concentration at half of the fitted maximal effect. On activation: on the % scale 0 is the no-effect control and ±100 the full control effect.
Chain of Rap guanine nucleotide exchange factor 4 (Homo sapiens) (Q8WZA2 whole entry, looked up): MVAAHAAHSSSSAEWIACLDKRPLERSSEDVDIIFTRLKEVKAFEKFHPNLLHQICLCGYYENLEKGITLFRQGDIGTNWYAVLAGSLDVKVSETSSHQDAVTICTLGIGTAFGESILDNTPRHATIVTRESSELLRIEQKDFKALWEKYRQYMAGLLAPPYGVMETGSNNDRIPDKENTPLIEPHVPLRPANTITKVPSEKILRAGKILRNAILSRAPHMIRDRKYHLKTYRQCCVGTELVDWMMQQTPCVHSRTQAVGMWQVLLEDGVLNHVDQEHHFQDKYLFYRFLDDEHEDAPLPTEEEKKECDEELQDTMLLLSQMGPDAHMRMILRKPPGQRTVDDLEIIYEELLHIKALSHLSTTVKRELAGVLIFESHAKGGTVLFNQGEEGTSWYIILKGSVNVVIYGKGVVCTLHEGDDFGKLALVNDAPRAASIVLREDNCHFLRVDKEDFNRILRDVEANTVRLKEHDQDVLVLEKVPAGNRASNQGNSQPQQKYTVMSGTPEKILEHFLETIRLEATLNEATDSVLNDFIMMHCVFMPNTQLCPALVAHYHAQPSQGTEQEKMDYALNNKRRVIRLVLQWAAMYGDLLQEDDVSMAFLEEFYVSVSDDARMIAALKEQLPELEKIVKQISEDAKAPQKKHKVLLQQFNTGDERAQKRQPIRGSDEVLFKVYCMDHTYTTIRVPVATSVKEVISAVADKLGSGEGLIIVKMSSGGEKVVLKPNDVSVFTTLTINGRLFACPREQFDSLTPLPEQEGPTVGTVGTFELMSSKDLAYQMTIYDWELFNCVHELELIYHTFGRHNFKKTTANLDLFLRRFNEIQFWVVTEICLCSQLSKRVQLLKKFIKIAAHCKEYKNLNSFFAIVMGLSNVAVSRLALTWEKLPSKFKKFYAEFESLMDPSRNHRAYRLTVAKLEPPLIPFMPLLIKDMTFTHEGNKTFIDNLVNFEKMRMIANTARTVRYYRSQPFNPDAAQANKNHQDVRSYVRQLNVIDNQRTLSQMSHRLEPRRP
For assay [4] the target is unchanged. In words: Confirmatory qHTS for antagonist of cAMP-regulated guanine nucleotide exchange factor 4 (EPAC2) (AID 1645885). Further: nearly all actives have a fitted effect of over 25% in size. Further: potency means the concentration at half of the fitted maximal effect. On activity change, negative = inhibition: on the % scale 0 is the no-effect control and ±100 the full control effect.
In assay [5] the target is Rap guanine nucleotide exchange factor 3 (Homo sapiens) (UniProt O95398). In words: Counterscreen qHTS for antagonist of cAMP-regulated guanine nucleotide exchange factor 3 (EPAC1) (AID 1645888). Further: % of control where 0% means no effect. A digest of the protocol:
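Rap1B-BODIPY-GDP 250 nM + GDP 50 uM; cpds 7-pt, final 9.74 nM–152 uM (activator mode) or from 7.32 nM upwards (inhibitor mode); RT; FI 480/540 nm at 5 and 30 min, then ± cAMP, reread.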

Each structure is given as a SMILES string. Inconclusive results are not listed. Values without a mark were called inactive. Active and inactive are the calls of the source. The call rests on the fitted dose curve; in most records, active means well fitted curve in the direction sought with a large enough effect; inconclusive means small, poorly fitted or top-dose-only effect, or another doubt; inactive means no such curve, though single readings can be large; an effect the other way counts as inactive or inconclusive.

Chain of Rap guanine nucleotide exchange factor 3 (Homo sapiens) (O95398 whole entry, looked up): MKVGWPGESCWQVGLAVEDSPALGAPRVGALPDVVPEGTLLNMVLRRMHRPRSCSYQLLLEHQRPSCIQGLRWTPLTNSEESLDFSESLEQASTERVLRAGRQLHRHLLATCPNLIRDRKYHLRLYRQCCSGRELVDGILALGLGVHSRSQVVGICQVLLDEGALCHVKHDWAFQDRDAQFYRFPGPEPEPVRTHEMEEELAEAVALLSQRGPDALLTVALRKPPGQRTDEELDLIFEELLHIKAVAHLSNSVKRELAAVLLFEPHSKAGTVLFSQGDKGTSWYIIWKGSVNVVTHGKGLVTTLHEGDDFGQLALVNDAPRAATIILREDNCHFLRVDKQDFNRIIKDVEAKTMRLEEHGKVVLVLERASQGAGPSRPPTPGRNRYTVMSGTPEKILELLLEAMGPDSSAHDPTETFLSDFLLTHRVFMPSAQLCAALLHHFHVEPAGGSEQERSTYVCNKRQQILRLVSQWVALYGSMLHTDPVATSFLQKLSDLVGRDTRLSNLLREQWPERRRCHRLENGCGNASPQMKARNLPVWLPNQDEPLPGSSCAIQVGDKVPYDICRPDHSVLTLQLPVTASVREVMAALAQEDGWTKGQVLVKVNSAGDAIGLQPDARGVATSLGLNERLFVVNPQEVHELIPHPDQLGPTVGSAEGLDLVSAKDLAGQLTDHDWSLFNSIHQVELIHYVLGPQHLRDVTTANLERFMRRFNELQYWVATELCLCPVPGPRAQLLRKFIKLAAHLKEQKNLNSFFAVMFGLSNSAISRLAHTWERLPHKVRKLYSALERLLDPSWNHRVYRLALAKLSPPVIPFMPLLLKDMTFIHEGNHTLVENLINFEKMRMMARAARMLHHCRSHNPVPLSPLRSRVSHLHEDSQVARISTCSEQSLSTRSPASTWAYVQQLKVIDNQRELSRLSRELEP

On to `CS(=O)(=O)N1N=C(c2ccco2)CC1c1ccc(Cl)cc1Cl` (stereo not given), for which the Potency result in assay [1], in assay [2] and in assay [4] was “inactive” in each case. Moreover, the activation in assay [3] was 0.361% [at 17.1 µM, percent relative to cAMP agonist control]. For the same compound, in assay [5], the activity change, negative = inhibition is 3.91% [at 30.8 µM].

`Cc1ccc(C2C(C#N)=C3N=C(N)c4ccccc4N3C3=C2C(=O)CCC3)cc1` (stereo not given): the Potency result in assay [1], in assay [2] and in assay [4] was “inactive” each time. The activation in assay [3] was 5.16% [at 17.1 µM, percent relative to cAMP agonist control]. Further, the activity change, negative = inhibition in assay [5] is -7.3% [at 30.8 µM].

Consider `O=C(NCc1ccco1)c1c[nH]c2ccc(S(=O)(=O)N3CCOCC3)cc2c1=O`, for which the Potency result in assay [1], in assay [2] and in assay [4] was “inactive” throughout. For the same compound, the activation in assay [3] is 7.59% [at 17.1 µM, percent relative to cAMP agonist control]. For the same compound, in assay [5], the activity change, negative = inhibition is 1.66% [at 30.8 µM].

Regarding `O=C1CC(=O)N(CCc2ccccc2)C(=O)N1CCc1ccccc1`, the Potency result in assay [1], in assay [2], in assay [3], in assay [4] and in assay [5] was “inactive” throughout.

`CCN1C(=O)/C(=C/c2ccc(N3CCCC3)cc2)NC1=S`: the Potency result in assay [1], in assay [2] and in assay [4] was “inactive” throughout. Also, in assay [3], the activation is 1.83% [at 17.1 µM, percent relative to cAMP agonist control]. Further, the activity change, negative = inhibition in assay [5] was 97.9% [at 30.8 µM].

Take `CC/C(=N/NC(=O)c1ccc2c(c1)OCO2)c1ccccc1O`: in assay [1], the Potency was 15.1 µM (active). Moreover, the Potency entry in assay [2], in assay [3], in assay [4] and in assay [5] was “inactive” throughout.

Regarding `C=CCn1c(SCC(=O)Nc2sccc2C(N)=O)nc2sc(CC)cc2c1=O`, the Potency result in assay [1], in assay [2] and in assay [4] was “inactive” each time. For the same compound, the activation in assay [3] was 6.26% [at 17.1 µM, percent relative to cAMP agonist control]. For the same compound, the activity change, negative = inhibition in assay [5] was -8.95% [at 30.8 µM].

Regarding `CN(Cc1ccccc1F)c1nc(-c2cccs2)nc2ccccc12`, the Potency entry in assay [1], in assay [2] and in assay [4] was “inactive” each time. Also, the activation in assay [3] was 0% [at 17.1 µM, percent relative to cAMP agonist control]. Moreover, the activity change, negative = inhibition in assay [5] was -18.6% [at 30.8 µM].

Regarding `CC(C)(C)c1ccc(OCCC(=O)OCC(=O)Nc2ccc(N3CCOCC3)cc2)cc1`, the Potency entry in assay [1], in assay [2], in assay [3], in assay [4] and in assay [5] was “inactive” in each case.

Consider `C=CCSc1nc2ccccc2c(=O)n1C1CCOC(C)(C)C1` (stereo not given), for which the Potency entry in assay [1], in assay [2], in assay [3], in assay [4] and in assay [5] was “inactive” in each case.

For `COc1ccc(S(=O)(=O)Nc2cccc(F)c2)cc1C`, the Potency entry in assay [1], in assay [2] and in assay [4] was “inactive” in each case. For the same compound, the activation in assay [3] was 1.76% [at 17.1 µM, percent relative to cAMP agonist control]. Moreover, the activity change, negative = inhibition in assay [5] is -14.5% [at 30.8 µM].

As for `Cc1ccc2c(c1)CCCN2C(=O)c1cc(C)c(C)s1`, the Potency entry in assay [1], in assay [2], in assay [3] and in assay [5] was “inactive” throughout. Moreover, the outcome in assay [4] was “inactive [at 12.7 µM]”.

Regarding `CC1CCN(c2ccc3c(c2)S(=O)(=O)c2ccccc2C3=O)CC1`, the Potency result in assay [1], in assay [4] and in assay [5] was “inactive” each time. The Potency was 112 µM (active) in assay [2] and 100 µM (active) in assay [3].

For `CCOc1ccc(-n2c(=O)[nH]cc(C(=O)Nc3ccc(OC)c(OC)c3)c2=O)cc1`, the Potency entry in assay [1], in assay [2], in assay [3], in assay [4] and in assay [5] was “inactive” throughout.

`Cc1cccc(C)c1Nc1c(-c2ccccc2F)nc2cccc(C)n12`: in assay [1], the Potency is 75.7 µM (active). Also, the Potency result in assay [2], in assay [3], in assay [4] and in assay [5] was “inactive” in each case.

Consider `CCC(C)N(C(=O)COC(=O)C1CCN(S(=O)(=O)c2ccc(C)c(C)c2)CC1)C1CCS(=O)(=O)C1` (stereo not given), for which the Potency entry in assay [1], in assay [2], in assay [3], in assay [4] and in assay [5] was “inactive” in each case.

In the case of `COC(CNC(=O)c1ccc2c3c(onc13)-c1ccccc1C2=O)OC`, the Potency entry in assay [1], in assay [4] and in assay [5] was “inactive” in each case. Besides, the results for the Potency in assay [2] and in assay [3] were 50.1 µM (active) and 100 µM (active), respectively.

With `CN(C)S(=O)(=O)c1cccc(-c2nn(-c3ccccc3)cc2/C=C2\SC(=S)NC2=O)c1`, the Potency was 21.3 µM (active) in assay [1] and 42.6 µM (active) in assay [4]. The Potency entry in assay [2], in assay [3] and in assay [5] was “inactive” each time.

For `O=C(CCCC(=O)Nc1cccnc1)Nc1cccnc1`, the Potency result in assay [1], in assay [2], in assay [3], in assay [4] and in assay [5] was “inactive” throughout.

In the case of `CCCN1CCN(S(=O)(=O)c2ccc3c(c2)NC(=O)C(C)C(=O)N3)CC1` (stereo not given), the Potency result in assay [1], in assay [2], in assay [3], in assay [4] and in assay [5] was “inactive” throughout.

Turning to `O=c1cc(O)c2sc3nc(-c4cccnc4)cc(C(F)(F)F)c3c2[nH]1`, the Potency entry in assay [1], in assay [2], in assay [3], in assay [4] and in assay [5] was “inactive” each time.

Consider `Cc1cc(C)c(-c2c(N)cc(Br)cc2Br)c(N)c1`, for which the Potency entry in assay [1], in assay [2], in assay [3], in assay [4] and in assay [5] was “inactive” throughout.

Turning to `CCC(C)Sc1c(C(C)C)cnc2c1c(=O)n(C)c(=O)n2C` (stereo not given), the Potency result in assay [1], in assay [2], in assay [3], in assay [4] and in assay [5] was “inactive” each time.
